The results in this text go back to PubChem BioAssay (EPA / NIEHS).

SMILES strings stand for the structures. Active and inactive are the calls of the source. How the source made its calls: active means hit-call score of the fitted dose curve at least 0.9, where 1 is the maximum; inactive means score below 0.9.

Read-out in assay [1]: Transforming growth factor beta 1 (TGFb1), TGFB1 (gene 7040)
Kind of assay: BSK_KF3CT_TGFb1: BioMAP Diversity Plus: KF3CT Assay for Transforming growth factor beta 1 (TGFb1) Biomarker Activity (AID 2283072). The conditions noted are these: primary human keratinocytes with fibroblasts; actives raise or lower the signal. The procedure, abridged: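 KF3CT co-culture (keratinocytes + fibroblasts), 24 h exposure → TGF-b1 ELISA → bidirectional fit, DMSO = baseline. Parallel SRB total-protein staining (0.1% SRB, 10% TCA fixation, 560 nm) for cytotoxicity.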

Read-out in assay [2]: C-C motif chemokine 2 (Homo sapiens) (UniProt P13500)
Kind of assay: BSK_KF3CT_MCP1: BioMAP Diversity Plus: KF3CT Assay for Monocyte Chemoattractant Protein 1 (MCP1/CCL2) Biomarker Activity (AID 2283073). The conditions noted are these: primary human keratinocytes with fibroblasts; actives raise or lower the signal. In outline: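 KF3CT skin co-culture (keratinocytes/foreskin fibroblasts), 24 h post-dose; MCP-1 by ELISA; gain/loss of signal fit bidirectionally vs DMSO baseline.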

Read-out in assay [3]: Matrix Metallopeptidase 9 (MMP9), MMP9 (gene 4318)
Kind of assay: BSK_KF3CT_MMP9: BioMAP Diversity Plus: KF3CT Assay for Matrix Metallopeptidase 9 (MMP9) Biomarker Activity (AID 2283074).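 On AC50: MMP9 protein level quantified by ELISA in the co-culture.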 The settings on record: primary human keratinocytes with fibroblasts; actives raise or lower the signal. The procedure, abridged: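 MMP-9 quantified by ELISA after 24 h chemical treatment of primary human skin keratinocyte/fibroblast co-cultures; gain or loss fitted against DMSO, with parallel SRB staining (0.1% SRB, 560 nm) for overt cytotoxicity.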

Read-out in assay [4]: urokinase plasminogen activator (uPA), PLAU (gene 5328)
Put plainly: BSK_KF3CT_uPA: BioMAP Diversity Plus: KF3CT Assay for urokinase plasminogen activator (uPA) Biomarker Activity (AID 2283075). The settings on record: primary human keratinocytes with fibroblasts; actives raise or lower the signal. In outline: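 ELISA read-out of uPA 24 h after dosing human skin keratinocytes co-cultured with foreskin fibroblasts. Signal change fitted both ways relative to DMSO; sulforhodamine B on parallel cultures marks overt cytotoxicity.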

Read-out in assay [5]: CD40, CD40 (gene 958)
Kind of assay: BSK_LPS_CD40: BioMAP Diversity Plus: LPS Assay for CD40 Biomarker Activity (AID 2283076). The settings on record: primary human HUVEC with PBMC; actives raise or lower the signal. The procedure, abridged:
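ELISA readout of CD40 in HUVEC/PBMC co-culture (BSK_LPS system), 24 h post-dosing; bidirectional curve fit, DMSO baseline; parallel SRB total-protein staining for cytotoxicity.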

Read-out in assay [6]: Interleukin-8 (IL8), CXCL8 (gene 3576)
Put plainly: BSK_LPS_IL8: BioMAP Diversity Plus: LPS Assay for Interleukin-8 (IL8) Biomarker Activity (AID 2283078). The settings on record: primary human HUVEC with PBMC; actives raise or lower the signal. The procedure, abridged:
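HUVEC + PBMC co-culture, LPS-activated; test chemicals dosed, IL-8 read by ELISA at 24 h. Bidirectional curve fit vs DMSO baseline (gain or loss of signal).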

The nature of assay [7]: BSK_LPS_SRB: Viability Assessment in the BioMAP Diversity Plus: LPS Assay (AID 2283079).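 Further: total protein by sulforhodamine B absorbance as a cytotoxicity measure; measured one day after compound addition; fitted in both directions against DMSO so loss or gain of signal counts.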 The settings on record: primary human HUVEC with PBMC. In outline:
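HUVEC + PBMC co-culture, LPS-stimulated; compound 24 h. 10% TCA fix, 0.1% SRB stain, A560. Bidirectional fit vs DMSO.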

Read-out in assay [8]: Interleukin-1 alpha (IL1a), IL1A (gene 3552)
Kind of assay: BSK_LPS_IL1a: BioMAP Diversity Plus: LPS Assay for Interleukin-1 alpha (IL1a) Biomarker Activity (AID 2283080). The conditions noted are these: primary human HUVEC with PBMC; actives raise or lower the signal. In outline:
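HUVEC/PBMC co-culture, LPS system; 24 h after dosing; IL-1a by ELISA; gain or loss of signal fitted bidirectionally vs DMSO baseline.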

Read-out in assay [9]: Monocyte Chemoattractant Protein-1 (MCP1), CCL2 (gene 6347)
Put plainly: BSK_LPS_MCP1: BioMAP Diversity Plus: LPS Assay for Monocyte Chemoattractant Protein-1 (MCP1) Biomarker Activity (AID 2283081). The conditions noted are these: primary human HUVEC with PBMC; actives raise or lower the signal. In outline: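 ELISA read-out of MCP-1 after 24 h chemical dosing of a human umbilical vein endothelial cell/peripheral blood mononuclear cell co-culture stimulated with LPS. Gain or loss of signal fitted relative to DMSO controls.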

Assay [10] can be described thus: BSK_LPS_PGE2: BioMAP Diversity Plus: LPS Assay for Prostaglandin E2 (PGE2) Biomarker Activity (AID 2283082).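 On AC50: secreted prostaglandin E2 measured by ELISA in LPS-stimulated co-culture.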 The settings on record: primary human HUVEC with PBMC; actives raise or lower the signal. In outline:
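Compounds were added to the LPS co-culture of endothelium and PBMC, and PGE2 was measured by ELISA after 24 h. Responses in either direction were fitted with DMSO as baseline.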

Read-out in assay [11]: Macrophage colony-stimulating factor (MCSF), CSF1 (gene 1435)
Put plainly: BSK_LPS_MCSF: BioMAP Diversity Plus: LPS Assay for Macrophage colony-stimulating factor (MCSF) Biomarker Activity (AID 2283083). The conditions noted are these: primary human HUVEC with PBMC; actives raise or lower the signal. In outline: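 HUVEC + PBMC co-culture (human primary), 24 h post-dose; M-CSF by ELISA; gain/loss of signal fitted bidirectionally vs DMSO baseline.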

Read-out in assay [12]: Tissue Factor, F3 (gene 2152)
Put plainly: BSK_LPS_TissueFactor: BioMAP Diversity Plus: LPS Assay for Tissue Factor Biomarker Activity (AID 2283084). The settings on record: primary human HUVEC with PBMC; actives raise or lower the signal. In outline: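 HUVEC/PBMC co-culture, LPS-activated; CD142 ELISA read 24 h post-dose; bidirectional curve fit vs DMSO negative control.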

Read-out in assay [13]: Tumor necrosis factor (Homo sapiens) (UniProt P01375)
Put plainly: BSK_LPS_TNFa: BioMAP Diversity Plus: LPS Assay for Tumour Necrosis Factor alpha (TNFa) Biomarker Activity (AID 2283085). The conditions noted are these: primary human HUVEC with PBMC; actives raise or lower the signal. The procedure, abridged: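 Cells (umbilical vein endothelium plus peripheral blood mononuclear cells) were dosed with chemical, incubated 24 h, then TNFa was quantified by ELISA; values derive from bidirectional fitting with DMSO as baseline.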

Read-out in the next assay: CD38, CD38 (gene 952)
Put plainly: BSK_SAg_CD38: BioMAP Diversity Plus: SAg Assay for CD38 Biomarker Activity (AID 2283087). The conditions noted are these: primary human HUVEC with PBMC; actives raise or lower the signal. In outline: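 CD38 quantified by ELISA (fluorescence) in a superantigen-activated endothelial cell–PBMC co-culture at 24 h post-dose. Activity fitted in both directions relative to DMSO; parallel SRB and Alamar Blue cytotoxicity read-outs.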

Read-out in assay [14]: CD40, CD40 (gene 958)
Put plainly: BSK_SAg_CD40: BioMAP Diversity Plus: SAg Assay for CD40 Biomarker Activity (AID 2283088). The conditions noted are these: primary human HUVEC with PBMC; actives raise or lower the signal. In outline: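 HUVEC/PBMC co-culture, 24 h post-dose; CD40 by ELISA, fluorescence intensity; bidirectional fit vs DMSO negative control.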

Read-out in a further assay: CD69, CD69 (gene 969)
Put plainly: BSK_SAg_CD69: BioMAP Diversity Plus: SAg Assay for CD69 Biomarker Activity (AID 2283089). The settings on record: primary human HUVEC with PBMC; actives raise or lower the signal. In outline:
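ELISA, fluorescence read-out: CD69 on human umbilical vein endothelial cell + PBMC co-culture, 24 h post-dosing. Gain or loss of signal fitted bidirectionally against DMSO baseline.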

Read-out in assay [15]: Monocyte Chemoattractant Protein-1 (MCP1), CCL2 (gene 6347)
Put plainly: BSK_SAg_MCP1: BioMAP Diversity Plus: SAg Assay for Monocyte Chemoattractant Protein-1 (MCP1) Biomarker Activity (AID 2283090). The settings on record: primary human HUVEC with PBMC; actives raise or lower the signal. In outline: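 Values derive from bidirectional fitting of ELISA-measured MCP1 against DMSO controls. Readings were taken 24 h after dosing human vascular endothelial cells co-cultured with peripheral blood mononuclear cells under superantigen stimulation.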

Read-out in assay [16]: E-selectin (Homo sapiens) (UniProt P16581)
Put plainly: BSK_SAg_Eselectin: BioMAP Diversity Plus: SAg Assay for Eselectin Biomarker Activity (AID 2283091). The conditions noted are these: primary human HUVEC with PBMC; actives raise or lower the signal. In outline: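 E-selectin ELISA readout at 24 h post-dosing in human umbilical vein endothelial cell/PBMC co-culture; gain or loss of signal fitted relative to DMSO baseline.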

Read-out in assay [17]: Vascular cell adhesion molecule 1 (VCAM1), VCAM1 (gene 7412)
Kind of assay: BSK_LPS_VCAM1: BioMAP Diversity Plus: LPS Assay for Vascular cell adhesion molecule 1 (VCAM1) Biomarker Activity (AID 2283086). The conditions noted are these: primary human HUVEC with PBMC; actives raise or lower the signal. The procedure, abridged:
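Cells are dosed in an LPS-stimulated endothelial/mononuclear co-culture and, after 24 h, VCAM-1 is quantified by ELISA. Activity in either direction is fitted relative to the DMSO negative control.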

Sequence of E-selectin (Homo sapiens) (P16581 whole entry, looked up): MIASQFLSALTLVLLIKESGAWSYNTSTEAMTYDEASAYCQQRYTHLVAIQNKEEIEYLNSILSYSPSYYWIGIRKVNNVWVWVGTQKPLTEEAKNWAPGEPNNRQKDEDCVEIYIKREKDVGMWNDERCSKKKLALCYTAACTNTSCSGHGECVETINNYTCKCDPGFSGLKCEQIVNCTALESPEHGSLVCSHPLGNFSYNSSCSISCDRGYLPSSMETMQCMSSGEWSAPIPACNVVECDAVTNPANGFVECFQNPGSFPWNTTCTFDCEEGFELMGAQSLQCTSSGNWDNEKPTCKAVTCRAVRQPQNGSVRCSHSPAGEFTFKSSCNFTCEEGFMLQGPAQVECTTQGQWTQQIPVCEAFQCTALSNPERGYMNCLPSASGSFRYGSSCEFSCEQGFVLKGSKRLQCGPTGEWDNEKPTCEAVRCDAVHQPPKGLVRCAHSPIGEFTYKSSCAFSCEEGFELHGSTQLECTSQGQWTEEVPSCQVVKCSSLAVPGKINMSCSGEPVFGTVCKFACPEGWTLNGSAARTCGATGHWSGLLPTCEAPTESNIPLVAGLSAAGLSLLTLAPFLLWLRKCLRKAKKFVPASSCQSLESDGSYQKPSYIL
Sequence of Tumor necrosis factor (Homo sapiens) (P01375 whole entry, looked up): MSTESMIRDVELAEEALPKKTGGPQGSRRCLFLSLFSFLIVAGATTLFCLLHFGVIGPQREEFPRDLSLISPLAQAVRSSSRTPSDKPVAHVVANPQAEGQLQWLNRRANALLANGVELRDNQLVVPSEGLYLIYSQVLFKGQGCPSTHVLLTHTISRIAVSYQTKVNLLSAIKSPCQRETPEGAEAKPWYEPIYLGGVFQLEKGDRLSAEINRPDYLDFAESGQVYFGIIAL

As to `CCCCCCCCCCCCCCCS(=O)(=O)Oc1ccccc1`, the outcome is “inactive” in assay [1]; “inactive” in assay [2]; “inactive” in assay [3]; “inactive” in assay [4]; “inactive” in the assay with CD40, CD40 (gene 958) [5]; “inactive” in assay [6]. The result in [7], in assay [8], in assay [9], in assay [10], in assay [11] and in assay [12] was inactive. Also, the outcome in [13] is “inactive”; with CD38, CD38 (gene 952) it was “inactive”; with CD40, CD40 (gene 958) [14] it was “inactive”; with CD69, CD69 (gene 969), “inactive”; in assay [15], “inactive”; in assay [16], “inactive”.

On to `OC1CCC(C2CCCCC2)CC1` (configuration not stated), for which the outcome in assay [1] was “inactive”; in assay [2], “inactive”; in assay [3], “inactive”; in [4], “inactive”; in the assay with CD40, CD40 (gene 958) [5] it was “inactive”; in [6], “inactive”. In addition, the result in assay [7], in assay [8], in assay [9], in assay [10], in assay [12] and in assay [13] was inactive. For the same compound, the outcome with CD38, CD38 (gene 952) is “inactive”; with CD40, CD40 (gene 958) [14], “inactive”; with CD69, CD69 (gene 969) it was “inactive”; in assay [15] it was “inactive”; in assay [16], “inactive”.

On to `CCCCCCCCCCCCc1ccccc1S(=O)(=O)O`, for which the AC50 in assay [1] was 12.4 µM (active); in [2], 24.3 µM (active); in [3], 12 µM (active); in assay [4], 28 µM (active). Moreover, the outcome with CD40, CD40 (gene 958) [5] was “inactive”; in assay [6], “inactive”; in [7], “inactive”; in assay [8] it was “inactive”; in [9] it was “inactive”; in assay [10], “inactive”. In addition, the outcome is “inactive” in assay [12]; “inactive” in assay [13]; “inactive” with CD38, CD38 (gene 952); “inactive” in the assay with CD40, CD40 (gene 958) [14]; “inactive” with CD69, CD69 (gene 969); “inactive” in assay [15]. In addition, the result in assay [16] was inactive.

In the case of `CCCOC(=O)c1ccc(O)cc1`, the outcome in assay [1] is “inactive”; in [2], “inactive”; in assay [3], “inactive”; in assay [4], “inactive”; with CD40, CD40 (gene 958) [5] it was “inactive”; in assay [6], “inactive”. Also, the outcome in [7], in [8], in assay [9], in assay [12], in [13] and in assay [17] was inactive. The outcome with CD38, CD38 (gene 952) was “inactive”; with CD40, CD40 (gene 958) [14], “inactive”; with CD69, CD69 (gene 969), “inactive”; in [15], “inactive”; in assay [16] it was “inactive”. For the same compound, in assay [10], the half-maximal activity concentration (AC50) is 9.7 µM (active).

For `c1ccc2c(c1)ccc1ccccc12`, the outcome in assay [1] was “inactive”; in assay [2], “inactive”; in assay [3], “inactive”; in [4] it was “inactive”; with CD40, CD40 (gene 958) [5], “inactive”; in assay [6], “inactive”. In addition, the result in [7], in assay [8], in assay [9], in assay [10], in [12] and in assay [13] was inactive. For the same compound, the outcome with CD38, CD38 (gene 952) was “inactive”; with CD40, CD40 (gene 958) [14] it was “inactive”; in the assay with CD69, CD69 (gene 969), “inactive”; in assay [15] it was “inactive”; in assay [16], “inactive”.
